Assay results published in the supplement of paper PMC12282887.
± gives the standard deviation of the averaged measurements.

Experiments:
Experiment in all cases: promoter activity interaction Z-score (Lux/OD deviation from empty-vector control); higher = stronger promoter induction by the compound
[1] = system: E. coli BW25113 acrABp lux reporter
Procedure, shortened: (§1)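 At 37°C, E. coli BW25113 reporter cultures in 40 µl LB Lennox in 384-well plates were read for OD600 and luminescence every 30 min for 12 h. Windows were 0–8 h for wild type and 1–9 h for deletion strains, and wells under 10% of the median growth value were removed. The score is the Z-transformed residual of growth-normalised luminescence against a control fit.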

[2] = system: E. coli BW25113 micFp lux reporter
Procedure, shortened: as §1

[3] = system: E. coli BW25113 ompFp lux reporter
Procedure, shortened: as §1

[4] = system: E. coli BW25113 robp lux reporter
Procedure, shortened: as §1

[5] = system: E. coli BW25113 soxSp lux reporter
Procedure, shortened: as §1

[6] = system: E. coli BW25113 tolCp lux reporter
Procedure, shortened: as §1

[7] = 0.02 µg/ml, genetic background: wild type
[8] = 0.02 µg/ml, genetic background: ΔmarA
[9] = 0.02 µg/ml, genetic background: Δrob
[10] = 0.02 µg/ml, genetic background: ΔsoxS
[11] = 0.04 µg/ml, genetic background: wild type
[12] = 0.04 µg/ml, genetic background: ΔmarA
[13] = 0.04 µg/ml, genetic background: Δrob
[14] = 0.04 µg/ml, genetic background: ΔsoxS
[15] = 0.079 µg/ml, genetic background: wild type
[16] = 0.079 µg/ml, genetic background: ΔmarA
[17] = 0.079 µg/ml, genetic background: Δrob
[18] = 0.079 µg/ml, genetic background: ΔsoxS
[19] = 0.16 µg/ml, genetic background: wild type
[20] = 0.16 µg/ml, genetic background: ΔmarA
[21] = 0.16 µg/ml, genetic background: Δrob
[22] = 0.16 µg/ml, genetic background: ΔsoxS

SMILES: C[C@@H](O)[C@H]1C(=O)N2C(C(=O)O)=C(SCCNC=N)C[C@H]12 [Imipenem]
- promoter activity interaction Z-score [1, 7]: 0.313 ± 0.12
- promoter activity interaction Z-score [1, 8]: 1.28 ± 1.8
- promoter activity interaction Z-score [1, 9]: 0.353 ± 0.18
- promoter activity interaction Z-score [1, 10]: 0.0665 ± 0.11
- promoter activity interaction Z-score [1, 11]: 0.296 ± 0.28
- promoter activity interaction Z-score [1, 12]: 0.881 ± 0.37
- promoter activity interaction Z-score [1, 13]: 0.492 ± 0.11
- promoter activity interaction Z-score [1, 14]: -0.0993 ± 0.31
- promoter activity interaction Z-score [1, 15]: 0.282 ± 0.4
- promoter activity interaction Z-score [1, 16]: -0.701 ± 0.22
- promoter activity interaction Z-score [1, 17]: 0.209 ± 0.086
- promoter activity interaction Z-score [1, 18]: 0.325 ± 0.52
- promoter activity interaction Z-score [1, 19]: 0.0724 ± 0.69
- promoter activity interaction Z-score [1, 20]: -0.226 ± 0.46
- promoter activity interaction Z-score [1, 21]: 0.107 ± 0.094
- promoter activity interaction Z-score [1, 22]: 0.865 ± 0.24
- promoter activity interaction Z-score [2, 7]: -0.142 ± 0.16
- promoter activity interaction Z-score [2, 8]: 0.0296 ± 0.051
- promoter activity interaction Z-score [2, 9]: -0.0038 ± 0.09
- promoter activity interaction Z-score [2, 10]: -0.119 ± 0.17
- promoter activity interaction Z-score [2, 11]: 0.0424 ± 0.3
- promoter activity interaction Z-score [2, 12]: 0.0155 ± 0.0044
- promoter activity interaction Z-score [2, 13]: 0.104 ± 0.069
- promoter activity interaction Z-score [2, 14]: -0.24 ± 0.14
- promoter activity interaction Z-score [2, 15]: -0.145 ± 0.082
- promoter activity interaction Z-score [2, 16]: -0.07 ± 0.02
- promoter activity interaction Z-score [2, 17]: -0.0557 ± 0.0065
- promoter activity interaction Z-score [2, 18]: 0.206 ± 0.3
- promoter activity interaction Z-score [2, 19]: -0.0706 ± 0.42
- promoter activity interaction Z-score [2, 20]: -0.131 ± 0.072
- promoter activity interaction Z-score [2, 21]: -0.0161 ± 0.083
- promoter activity interaction Z-score [2, 22]: 0.512 ± 0.49
- promoter activity interaction Z-score [3, 7]: 0.592 ± 0.022
- promoter activity interaction Z-score [3, 8]: 0.885 ± 0.097
- promoter activity interaction Z-score [3, 9]: 0.602 ± 0.084
- promoter activity interaction Z-score [3, 10]: 0.271 ± 0.35
- promoter activity interaction Z-score [3, 11]: 0.679 ± 0.22
- promoter activity interaction Z-score [3, 12]: 0.662 ± 0.21
- promoter activity interaction Z-score [3, 13]: 0.743 ± 0.19
- promoter activity interaction Z-score [3, 14]: 0.276 ± 0.85
- promoter activity interaction Z-score [3, 15]: 0.372 ± 0.28
- promoter activity interaction Z-score [3, 16]: 0.257 ± 0.3
- promoter activity interaction Z-score [3, 17]: 0.789 ± 0.66
- promoter activity interaction Z-score [3, 18]: 0.142 ± 0.038
- promoter activity interaction Z-score [3, 19]: 0.851 ± 0.33
- promoter activity interaction Z-score [3, 20]: 1.19 ± 0.16
- promoter activity interaction Z-score [3, 21]: 1.34 ± 0.058
- promoter activity interaction Z-score [3, 22]: 1.39 ± 0.5
- promoter activity interaction Z-score [4, 7]: 0.863 ± 0.1
- promoter activity interaction Z-score [4, 8]: 1.42 ± 0.61
- promoter activity interaction Z-score [4, 9]: 1.13 ± 0.1
- promoter activity interaction Z-score [4, 10]: 0.38 ± 1.6
- promoter activity interaction Z-score [4, 11]: 1.42 ± 0.9
- promoter activity interaction Z-score [4, 12]: 0.964 ± 0.54
- promoter activity interaction Z-score [4, 13]: 0.862 ± 0.23
- promoter activity interaction Z-score [4, 14]: -0.648 ± 0.39
- promoter activity interaction Z-score [4, 15]: 0.399 ± 0.46
- promoter activity interaction Z-score [4, 16]: -0.467 ± 0.12
- promoter activity interaction Z-score [4, 17]: -0.0634 ± 0.12
- promoter activity interaction Z-score [4, 18]: 0.149 ± 0.0074
- promoter activity interaction Z-score [4, 19]: 0.582 ± 0.12
- promoter activity interaction Z-score [4, 20]: -0.0297 ± 0.2
- promoter activity interaction Z-score [4, 21]: 0.845 ± 0.3
- promoter activity interaction Z-score [4, 22]: 0.155 ± 0.23
- promoter activity interaction Z-score [5, 7]: 0.0906 ± 0.0094
- promoter activity interaction Z-score [5, 8]: -0.0591 ± 0.084
- promoter activity interaction Z-score [5, 9]: 0.0225 ± 0.12
- promoter activity interaction Z-score [5, 10]: -0.179 ± 0.12
- promoter activity interaction Z-score [5, 11]: 0.124 ± 0.076
- promoter activity interaction Z-score [5, 12]: 0.161 ± 0.03
- promoter activity interaction Z-score [5, 13]: 0.187 ± 0.23
- promoter activity interaction Z-score [5, 14]: -0.163 ± 0.26
- promoter activity interaction Z-score [5, 15]: 0.146 ± 0.15
- promoter activity interaction Z-score [5, 16]: -0.0799 ± 0.11
- promoter activity interaction Z-score [5, 17]: -0.00226 ± 0.029
- promoter activity interaction Z-score [5, 18]: 0.121 ± 0.18
- promoter activity interaction Z-score [5, 19]: 0.0824 ± 0.27
- promoter activity interaction Z-score [5, 20]: -0.0185 ± 0.033
- promoter activity interaction Z-score [5, 21]: -0.0171 ± 0.17
- promoter activity interaction Z-score [5, 22]: 0.177 ± 0.52
- promoter activity interaction Z-score [6, 7]: 0.541 ± 0.2
- promoter activity interaction Z-score [6, 8]: 0.817 ± 0.21
- promoter activity interaction Z-score [6, 9]: -0.144 ± 0.41
- promoter activity interaction Z-score [6, 10]: -0.241 ± 0.51
- promoter activity interaction Z-score [6, 11]: 0.146 ± 1.3
- promoter activity interaction Z-score [6, 12]: 0.917 ± 0.58
- promoter activity interaction Z-score [6, 13]: 1.47 ± 0.4
- promoter activity interaction Z-score [6, 14]: -1.38 ± 0.5
- promoter activity interaction Z-score [6, 15]: 0.00539 ± 0.13
- promoter activity interaction Z-score [6, 16]: -0.369 ± 0.35
- promoter activity interaction Z-score [6, 17]: 0.295 ± 0.094
- promoter activity interaction Z-score [6, 18]: -0.148 ± 0.41
- promoter activity interaction Z-score [6, 19]: -0.803 ± 0.044
- promoter activity interaction Z-score [6, 20]: 0.117 ± 0.52
- promoter activity interaction Z-score [6, 21]: 0.323 ± 0.18
- promoter activity interaction Z-score [6, 22]: 0.105 ± 0.88
